Assay outcomes (PubChem)
The sample as a whole holds a higher share of hits than the screen did.
Dicer processing – human Dicer pre-microRNA cleavage inhibition. cat-ELCCA pre-miR-21 Dicer processing, chemiluminescence; active compounds read high. Q9UPY3. z-score at 25 µM. AID 1347074. hit rate 6% among 47,000; in the data active = z-score above about 3, passing the limit was not always enough;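 also: plate controls were vehicle for no effect and no enzyme for full effect; higher signal means more uncleaved substrate so more Dicer inhibition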
* hit, by the source's call.

SMILES	Dicer processing
O=S(=O)(Cc1c[nH]c2ccccc12)c1ccccc1	-2.56
COC(OC)c1nc(SCC(=O)Nc2cccc(Cl)c2)ncc1C(=O)O	-2.13
Cc1ccc(S(=O)(=O)NC(=O)NCCNc2ncc(C(F)(F)F)cc2Cl)cc1	-1.59
Cc1ccc(NCN2C(=O)c3ccccc3C2=O)c(C)c1	0.9
COc1ccc(N2C(=O)c3cccc4c(N5CCOCC5)ccc(c34)C2=O)cc1	6.92
COc1ccc(-c2cc(-c3nc4c5c(ncn4n3)CCC5)[nH]n2)cc1	-0.65
Cc1ccc(N2C(=O)c3oc4ccccc4c(=O)c3C2c2ccc(Br)cc2)nc1 (stereo not drawn)	2.7
Cc1c(C(=O)/C=C/N(C)C)sc(=S)n1CCc1ccc(Cl)cc1	3.19*
O=C(O)c1nc(-c2ccccc2)n(-c2ccccc2)n1	5.39*
O=c1cc(-c2ccc(Cl)cc2)oc2cc(OCC(O)CS(=O)(=O)c3ccc(Cl)cc3)ccc12 (stereo not drawn)	1.35
CCC(C)OC(=O)C1=C(C)NC2=C(C(=O)CC(c3ccccc3)C2)C1c1ccc(O)c(OC)c1 (stereo not drawn)	1.32
Cc1ccc(C)c(CSc2nc(C3CCCCC3)c(C#N)c(=O)[nH]2)c1	4.26*
O=S(=O)(c1ccc(NC(=S)NCCc2ccccc2)cc1)N1CCCCC1	0.2
COC(=O)c1cc2nc(-c3cccs3)cc(C(F)(F)F)n2n1	-0.66
COc1ccc2c(c1)c(=O)oc1cc3occ(-c4ccc(F)cc4)c3cc12	1.49
Cn1cc(Cl)c(/C=C(\C#N)S(=O)(=O)C(C)(C)C)n1	4.23*
O=C(/C=C/C(=O)Oc1ccc(Cl)cc1Cl)Oc1ccc(Cl)cc1Cl	3.7*
Cn1nnnc1SCCNCc1cccc(Cl)c1	-0.9
COc1ccc(Cc2nnc(SCc3ccc(C(N)=O)cc3)n2-c2ccc(F)cc2)cc1OC	-0.36
O=C(NCCCn1ccnc1)C1CC(c2cccc(Br)c2)=NO1 (stereo not drawn)	3.49*
COc1ccc(-c2ccc(=O)[nH]n2)cc1	1.19
CCC/C(O)=C(/C=N/c1sccc1C(=O)OC)C(=O)OCC	0.51
Cc1oc2cc(O)ccc2c(=O)c1-c1ccc2c(c1)OCCO2	5.49*
CC(=O)Nc1nnc(SCC(=O)Nc2ccc(F)c(F)c2F)s1	-1.19
Oc1c(C(Nc2ccccc2Cl)c2cccnc2)ccc2cccnc12 (stereo not drawn)	6.24*
SMILES	Dicer processing
CC(=O)Nc1ccc(S(=O)(=O)Nc2ccc(-c3csc(C)n3)cc2)cc1Cl	-0.43
Cc1cc2n(n1)C(c1ccc(O)c(O)c1)Nc1c(C)cccc1-2 (stereo not drawn)	-0.93
O=[N+]([O-])c1ccsc1Sc1ccc(C(F)(F)F)cn1	-0.18
Cc1nc(S/C=C/C(=O)c2ccccc2)c(C#N)c(C)c1C	-1.35
Cc1nc(CSc2nnc(-c3ccc(C(F)(F)F)cc3)n2Cc2ccco2)cs1	0.43
Cc1ccc(-n2nnnc2SCc2ccc3c(c2)OCO3)cc1Cl	0.82
O=S(=O)(Oc1cc(Cl)cc(Cl)c1)c1cc(C(F)(F)F)cc(C(F)(F)F)c1	-0.41
NC(=Nc1ccccc1)SCc1ccc([N+](=O)[O-])cc1	-1.44
COc1ccc(OC)c(S(=O)(=O)N(C(=O)C(C)C)c2ccc3oc(=O)sc3c2)c1	-0.44
C=CCOc1ccc(/C(O)=C2/C(=O)C(=O)N(CCCOC)C23C(=O)N(C)c2ccccc23)cc1C (stereo not drawn)	2.69
O=C(Nc1cccc(O)c1)c1cc2n(n1)C(C(F)(F)F)CC(c1ccco1)N2 (stereo not drawn)	3.33*
CSc1nnc(-c2ccc(S(=O)(=O)n3nc(C)c(Br)c3C)s2)n1C	-0.57
C=C(C)c1cccc(C(C)(C)NC(=O)N2CCN(c3ccccn3)CC2)c1	1.35
COc1ccc(C(=O)/C(C#N)=C/c2ccc(C#Cc3ccccc3)s2)cc1	1.11
COC(=O)c1sccc1N/N=C(\C#N)S(=O)(=O)c1ccc(Cl)cc1	1.1
CN(C)c1ccc(/C=C/c2noc(-c3ccccc3O)n2)cc1	5.85*
Cc1cc(=O)[nH]c(SCC(=O)N(c2ccccc2)c2ccccc2)n1	1.3
CCN(CC)c1ccc(Nc2nc(-c3ccccn3)cs2)cc1	2.33
CCc1ccc(CN(C(=O)c2oc3ccccc3c2C)C2CCS(=O)(=O)C2)cc1 (stereo not drawn)	3.65*
CC(C)(C)NC(=S)N/N=C/C=N/NC(=S)NC(C)(C)C	4.3*
OCCNc1ncnc2ccccc12	0.02
COc1ccc(/C(O)=C2/C(=O)C(=O)N(CCc3ccccc3)C2c2cccc(F)c2)cc1 (stereo not drawn)	-1.72
NC(=S)N/N=C/c1ncc(C(F)(F)F)cc1Sc1ccc(Cl)cc1	0.03
CN(C)c1nc(-c2ccccc2O)nc2ccccc12	1.69
CC(C)Cc1ccc(C(=O)/C=C/N(C)C)cc1	0.54
SMILES	Dicer processing
O=C(O)CCCNC1=NCCS1	-1.52
Cn1c(=O)c2c(nc(NC3CCCCC3)n2Cc2ccccc2)n(C)c1=O	3.63*
Cc1nn(C)c2ncc(NC(=O)Nc3ccc(C(F)(F)F)cc3)c(Cl)c12	-2.02
Nc1nc2c(C(=O)N3CCOCC3)nnn2c2ccccc12	0.86
Cc1cc(C)nc(SCC(=O)c2ccc(O)c(O)c2)n1	3.15*
CC(C)C(=O)NNc1ncccc1C(F)(F)F	-0.82
COC(=O)c1cnc(Nc2ccccc2)nc1C(F)(F)F	1.28
N#C/C(=C\Nc1ccc(Cl)cn1)S(=O)(=O)c1ccc(Cl)cc1	1.2
Cc1sc2nc(SCC(=O)N3CCCCC3)[nH]c(=O)c2c1C	-0.76
Cc1oc2cc(Br)c(OCC(=O)OC(C)(C)C)cc2c1C(=O)OC(C)C	0.05
CN(C)C=Nc1nn(C)cc1C(=O)Nc1ccc(F)c(Cl)c1	0.82
COc1ccc(/C=C/c2nc3scc(-c4cccs4)c3c(=O)o2)cc1	0.61
CC(=O)C1C(=O)c2cccc([N+](=O)[O-])c2C1=O (stereo not drawn)	-1.24
Cc1c(S(=O)(=O)c2ccc(Cl)cc2)csc1C(=O)N/N=C/C(C)(C)C	-1.23
Cc1ccc(N2CCn3c2nc2c3c(=O)n(CC(=O)O)c(=O)n2C)cc1	0.75
CSc1nnc2c(n1)OC(c1ccc(N(C)C)cc1)Nc1ccccc1-2 (stereo not drawn)	23.1
Cc1ncc(CCCCN(C)C)c2c1[nH]c1ccccc12	7.67*
O=C1Nc2ccccc2/C1=C/c1ccc2nsnc2c1	-0.73
Cc1cc(C)nc(SCC2=NN(c3nc(C)cc(C)n3)C(=O)C2)n1	4.05*
CC(C)CNc1nc2c(c(=O)[nH]c(=O)n2C)n1C(C)C	0.88
CCc1cccc2c(=O)c(C(=O)O)c[nH]c12	-1.34
Cc1c(C(=O)O)nn(-c2ccc(Cl)cc2)c(=O)c1C#N	-0.25
COc1cc(C2C(C#N)=C(C)NC3=C2C(=O)CCC3)ccc1OC(C)=O (stereo not drawn)	7.65
CCSCCOC(=O)C1=C(C)NC2=C(C(=O)CCC2)C1c1ccccc1OC(C)C (stereo not drawn)	1.12
NNC(=O)CNC(=O)c1ccc(Br)cc1	4.75*
SMILES	Dicer processing
CC(C)Cc1cc(-c2cccc(Br)c2)c(C#N)c(N)n1	0.05
O=C1CC(Nc2ccccc2)C(=O)N1c1ccc(N2CCOCC2)cc1 (stereo not drawn)	-0.25
CCN(C(=O)c1c(C(F)(F)F)ccnc1OC)c1c(C)cccc1C	-0.28
CC(C)c1ccc(C2Nc3ccc4ncccc4c3C3=C2C(=O)CCC3)cc1 (stereo not drawn)	0.74
COc1ccccc1C1Nc2ccccc2-c2nnc(SC)nc2O1 (stereo not drawn)	-0.54
Cc1ccc(S(=O)(=O)n2nc(C)cc2C)cc1	0.88
O=C(Nc1ccc(Cl)cc1)c1cccnc1	-0.12
O=C(NCc1ccccn1)C(=O)NCc1ccco1	0.69
CCOc1ccc(-n2c(C)nc(Nc3ccccc3)nc2=O)cc1	1.26
N/C(=N\O)c1cccc(Cl)c1Cl	0.75
CCOc1ccc(C2C(C#N)=C3N=C(N)c4ccccc4N3C3=C2C(=O)CC(C)(C)C3)cc1 (stereo not drawn)	0.88
COc1ccc(C(=O)ON=C2CSC(C)SC2)cc1 (stereo not drawn)	-0.62
CCOC(=O)NC(=S)NCc1cccs1	1.43
